Test [1] relates to zebrafish Estrogen Receptor (ER2b), gene 317733. Put plainly: ATG_zfER2b_XSP2: Attagene TRANS-FACTORIAL Multi-Species (XSP2) HepG2 Assay for zebrafish Estrogen Receptor (ER2b) (AID 2283823).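 Note: fitted upward as reporter gain over DMSO so potency reflects activation.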 The method, boiled down:
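Cells used were HepG2, transiently transfected with chimeric nuclear receptor-Gal4 reporter units. After 24 h of chemical treatment, reporter transcripts were amplified by RT-PCR, labelled and sized by capillary electrophoresis, with induction analysed relative to DMSO.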

Test [2] in a line: ATG_M_32_XSP2: Attagene TRANS-FACTORIAL Multi-Species (XSP2) HepG2 Assay for M19 Transcription Factor (Internal Marker) (AID 2283826). A digest of the protocol:
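Transfected HepG2 (multiplexed GAL4-UAS reporters), 24 h chemical exposure, 3 nM 6-alpha-fluorotestosterone + 1.5 nM norgestrel added. RNA → oligo(dT) RT → PCR → 6-FAM primer extension → HpaI cut → CE. Fitted upward vs DMSO.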

The subject of test [3] is frog Estrogen Receptor (ER2), gene 100174814. Put plainly: ATG_frER2_XSP2: Attagene TRANS-FACTORIAL Multi-Species (XSP2) HepG2 Assay for frog Estrogen Receptor (ER2) (AID 2283828). The method, boiled down:
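Read-out: reporter transcript levels by RT-PCR with 6-FAM primer extension, HpaI digestion and capillary electrophoresis, scored as induction over DMSO control. Transfected HepG2 carrying Xenopus ER2–GAL4 chimera; compounds incubated 24 h.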

Test [4] deals with zebrafish Thyroid Hormone Receptor alpha (TRa), thraa (gene 30670) (UniProt Q98867). The experiment in a line: ATG_zfTRa_XSP2: Attagene TRANS-FACTORIAL Multi-Species (XSP1) HepG2 Assay for zebrafish Thyroid Hormone Receptor alpha (TRa) (AID 2283832).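 Note: actives raise zebrafish TRa-Gal4 reporter transcript above DMSO baseline.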 The method, boiled down: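 HepG2, transient MRTU transfection, exogenous NR-Gal4 chimeras; 24 h dosing; mRNA readout via RT-PCR/CE fluorescence; positive direction vs DMSO.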

The subject of test [5] is turtle Thyroid Hormone Receptor, alpha (TRa), gene 101949057. The experiment in a line: ATG_trTRa_XSP2: Attagene TRANS-FACTORIAL Multi-Species (XSP1) HepG2 Assay for turtle Thyroid Hormone Receptor, alpha (TRa) (AID 2283834).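 Note: hits raise reporter mRNA over the DMSO baseline so AC50 marks activators.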 A digest of the protocol: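 Transfection of HepG2 with multiple reporter transcription units, then chemical dosing for 24 h. Total RNA was reverse-transcribed, reporter sequences PCR-amplified and FAM-labelled, then sized by capillary electrophoresis. DMSO served as baseline.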

The target of test [6] is human Thyroid hormone Receptor alpha (TRa), THRA (gene 7067) (UniProt P10827). The experiment in a line: ATG_hTRa_XSP2: Attagene TRANS-FACTORIAL Multi-Species (XSP2) HepG2 Assay for human Thyroid hormone Receptor alpha (TRa) (AID 2283838). The method, boiled down: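 Reporter transcripts were read by RT-PCR with fluorescent primer extension, HpaI digestion and capillary electrophoresis. These came from HepG2 cells carrying multiplexed TRa-Gal4 TRANS constructs, harvested 24 hours after dosing. The medium also held 6-alpha-fluorotestosterone (3 nM) and norgestrel (1.5 nM), and increases were fitted against DMSO.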

Test [7] addresses frog Thyroid hormone Receptor alpha (TRa), thra-a (gene 397942) (UniProt P15204). Put plainly: ATG_frTRa_XSP2: Attagene TRANS-FACTORIAL Multi-Species (XSP2) HepG2 Assay for frog Thyroid hormone Receptor alpha (TRa) (AID 2283839). A digest of the protocol:
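Transfect HepG2 with multiple reporter units (GAL4-UAS), dose chemical, incubate 24 h. Isolate RNA, reverse-transcribe, PCR-amplify reporter, label with 6-FAM by primer extension, digest with HpaI, run capillary electrophoresis; induction scored against DMSO.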

Test [8] addresses human Thyroid hormone Receptor beta (TRb), THRB (gene 7068) (UniProt P10828). Put plainly: ATG_hTRb_XSP2: Attagene TRANS-FACTORIAL Multi-Species (XSP2) HepG2 Assay for human Thyroid hormone Receptor beta (TRb) (AID 2283840).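 Note: actives raise reporter mRNA so potency reflects agonist-like gain of signal.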 The method, boiled down:
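Transient transfection of human HepG2 with multi-species NR-Gal4/GAL4-UAS reporter constructs; 24 h compound treatment; RNA isolation, reverse transcription, PCR and HpaI digest; capillary electrophoresis of labeled fragments; activity fitted upward versus DMSO.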

Test [9] concerns the target Estrogen receptor (Homo sapiens) (UniProt P03372). The experiment in a line: CCTE_Deisenroth_AIME_384WELL_LUC_Active: CCTE's 384-well Estrogen Receptor Transactivation Assay with AIME metabolic competence (ERTA luciferase; metabolism positive), Deisenroth Lab (AID 2284030). The method, boiled down:
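AIME metabolism-positive mode: chemicals 0.002 - 200 uM, 2 h with alginate-bound PB/BNF-induced rat S9 → medium to VM7Luc4E2 ERTA, 24 h → luciferase. Positive fit vs 17beta-estradiol; n=4 typical.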

Test [10] shares this target. The experiment in a line: CCTE_Deisenroth_AIME_384WELL_LUC_Inactive: CCTE's 384-well Estrogen Receptor Transactivation Assay without AIME metabolic competence (ERTA luciferase; metabolism negative), Deisenroth Lab (AID 2284038).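 Note: VM7Luc4E2 breast cells given medium preincubated 2 h with S9-free microspheres; hits raise estrogen receptor luciferase signal so potencies reflect agonists.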 A digest of the protocol:
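VM7Luc4E2 ER transactivation, luciferase bioluminescence after 24 h, using medium pre-incubated 2 h with S9-free alginate microspheres. Concentrations 0.002–200 uM; gain of signal fitted relative to 17beta-estradiol.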

For test [11] the target is unchanged. The experiment in a line: CCTE_Deisenroth_AIME_384WELL_LUC_Shift: CCTE's 384-well Estrogen Receptor Transactivation Assay with AIME metabolic competence data shift (ERTA luciferase; difference in metabolism positive and negative), Deisenroth Lab (AID 2284041; active = hit-call score of the fitted dose curve at least 0.9, where 1 is the maximum; inactive = score below 0.9;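 note: shift is response with S9 minus without S9 so positive means metabolism raised ER signal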). The method, boiled down: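 Test chemicals (0.002–200 uM, 10-point) were pre-incubated 2 h with alginate microspheres containing phenobarbital/beta-naphthoflavone-induced male Sprague Dawley rat liver S9 or water, then medium was transferred to VM7Luc4E2 cells for 24 h luciferase readout; shift = S9-positive minus S9-negative normalized response.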

A further test deals with PGR (gene 5241) (UniProt P06401). Put plainly: TOX21_PR_BLA_Followup_Antagonist_ratio: Tox21 HEK293 Progesterone Receptor (PR) Antagonism Beta-lactamase Follow-Up Assay, Ratio (AID 2283934).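 Note: PR-UAS-bla HEK293T cells stimulated with 1 nM R5020 agonist for 16 hr.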 The method, boiled down: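 Cells are plated, rested 6 hr, then dosed with test compound in DMSO and challenged with 1 nM promegestone. After 16 hr incubation, substrate loading for 2 h at room temperature precedes fluorescence reading; viability is measured in the same wells.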

Test [12] concerns the target sheep Cyclooxygenase-2 (Cox2), PTGS2 (gene 443460) (UniProt P79208). The experiment in a line: NVS_ENZ_oCOX2: NovaScreen (NVS) Enzymatic Assay for sheep Cyclooxygenase-2 (Cox2) (AID 2283231). A digest of the protocol: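 Colorimetric absorbance read-out of COX activity, taken 0.66 hour post-dosing, using native protein from sheep placenta. Single-concentration duplicate screen (25 uM), then singleton concentration-response up to 50 uM for actives.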

Test [13] addresses human Norepinephrine Transporter (NET), SLC6A2 (gene 6530) (UniProt P23975). Put plainly: NVS_TR_hNET: NovaScreen (NVS) Transporter Assay for human Norepinephrine Transporter (NET) (AID 2283377).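 Note: cell-free membrane protein extracted from CHO cells expressing human NET; displacement of radioligand from human NET seen as loss of scintillation signal.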 The method, boiled down: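 Single-concentration duplicate screen at 25 uM, then concentration-response for actives; displacement of specific radioligand from human NET in CHO membrane extracts, filter-based scintillation detection at 1 h relative to DMSO.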

Test [14] addresses human CYP2D6, CYP2D6 (gene 1565) (UniProt P10635). The experiment in a line: NVS_ADME_hCYP2D6: NovaScreen (NVS) CYP450-related Enzyme Activity (ADME) Assay for human CYP2D6 (AID 2283107). A digest of the protocol:
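Insect-cell recombinant enzyme + fluorogenic substrate, cell-free; 1 h incubation; fluorescence intensity readout. Acetonitrile = neg. ctrl/baseline. Single-point 10 uM, duplicate; follow-up concentration series.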

Test [15] addresses human Dual Specificity Protein Phosphatase 3 (DUSP3), DUSP3 (gene 1845) (UniProt P51452). The experiment in a line: NVS_ENZ_hDUSP3: NovaScreen (NVS) Enzymatic Assay for human Dual Specificity Protein Phosphatase 3 (DUSP3) (AID 2283152). A digest of the protocol: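 Cell-free fluorescence-intensity enzyme activity assay with recombinant protein and substrate; loss of signal fitted relative to DMSO baseline. Primary screen in duplicate at 25 uM, actives then run in concentration series; measured 0 h after dosing.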

The target in test [16] is human Esterase Plasma (ES), BCHE (gene 590) (UniProt P06276). The experiment in a line: NVS_ENZ_hES: NovaScreen (NVS) Enzymatic Assay for human Esterase Plasma (ES) (AID 2283157). A digest of the protocol:
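Primary single-concentration screen at 25 uM in duplicate, then concentration-response to a 50 uM top dose. Human plasma esterase activity detected colorimetrically after 0.25 h incubation, with DMSO as baseline.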

Test [17] deals with rat Gamma-Aminobutyric Acid Type A Receptor BDZ, alpha 6 site (GABARa6), Gabra6 (gene 29708) (UniProt P30191). The experiment in a line: NVS_LGIC_rGABARa6: NovaScreen (NVS) Ligand-Gated Ion Channel Assay for rat Gamma-Aminobutyric Acid Type A Receptor BDZ, alpha 6 site (GABARa6) (AID 2283339). The method, boiled down:
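Actives from a 25 uM duplicate screen were retested in concentration series (max 50 uM). Specific radioligand displacement from rat cerebellar membranes was counted by filter-based scintillation at 1 h; DMSO served as baseline.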

Test [18] is described as follows: CCTE_Mundy_HCI_Cortical_NOG_NeuriteCount: CCTE's Neurite Outgrowth Assay in rat cortical cells for Neurite Count, Mundy Lab (AID 2284212; active = hit-call score of the fitted dose curve at least 0.9, where 1 is the maximum; inactive = score below 0.9;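 note: cells fixed about two days after chemical exposure began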). The method, boiled down:
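Rat cortical primary cells; compound added 2 h post-plating, 1/10 dilution of working solution. Anti-betaIII-tubulin/AF488 ICC; ArrayScan neurite count vs DMSO.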

The nature of test [19]: CCTE_Mundy_HCI_Cortical_Synap_Neur_Matur_NeuriteCount: CCTE's Synaptogenesis and Neurite Maturation Assay in rat cortical cells for Neurite Count, Mundy Lab (AID 2284222; active = hit-call score of the fitted dose curve at least 0.9, where 1 is the maximum; inactive = score below 0.9;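 note: exposure from day 7 to day 12 in vitro with readout at day 12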). A digest of the protocol: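 Primary rat cortical cells were plated, treated with AraC at DIV 5, then exposed to chemicals from DIV 7 through DIV 12. After fixation and immunostaining for MAP2 and synaptophysin, imaging quantified neurites, with DMSO as the negative control.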

Results filed as inconclusive are left out. Active and inactive are the calls of the source. Rule for the calls, unless noted: active = hit-call score of the fitted dose curve at least 0.9, where 1 is the maximum; inconclusive = response in the unintended direction; inactive = score below 0.9.

Chain of Estrogen receptor (Homo sapiens) (P03372 whole entry, looked up): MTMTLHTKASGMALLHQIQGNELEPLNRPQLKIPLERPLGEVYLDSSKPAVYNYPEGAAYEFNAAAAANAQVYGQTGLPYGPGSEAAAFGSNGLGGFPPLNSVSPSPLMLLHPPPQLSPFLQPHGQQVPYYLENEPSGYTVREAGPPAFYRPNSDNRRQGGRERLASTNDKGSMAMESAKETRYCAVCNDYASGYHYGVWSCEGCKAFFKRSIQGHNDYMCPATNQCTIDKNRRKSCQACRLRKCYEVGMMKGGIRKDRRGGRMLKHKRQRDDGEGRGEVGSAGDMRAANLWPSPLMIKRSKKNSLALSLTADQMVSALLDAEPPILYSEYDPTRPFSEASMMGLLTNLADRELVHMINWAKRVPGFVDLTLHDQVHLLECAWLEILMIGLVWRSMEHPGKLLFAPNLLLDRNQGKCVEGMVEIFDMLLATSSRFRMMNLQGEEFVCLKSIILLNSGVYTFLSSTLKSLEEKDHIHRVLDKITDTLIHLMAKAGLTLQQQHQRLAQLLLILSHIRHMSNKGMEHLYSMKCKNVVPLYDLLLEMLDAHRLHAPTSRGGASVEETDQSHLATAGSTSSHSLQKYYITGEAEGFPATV
Chain of frog Thyroid hormone Receptor alpha (TRa), thra-a (gene 397942) (P15204 whole entry, looked up, the tested form may be a part): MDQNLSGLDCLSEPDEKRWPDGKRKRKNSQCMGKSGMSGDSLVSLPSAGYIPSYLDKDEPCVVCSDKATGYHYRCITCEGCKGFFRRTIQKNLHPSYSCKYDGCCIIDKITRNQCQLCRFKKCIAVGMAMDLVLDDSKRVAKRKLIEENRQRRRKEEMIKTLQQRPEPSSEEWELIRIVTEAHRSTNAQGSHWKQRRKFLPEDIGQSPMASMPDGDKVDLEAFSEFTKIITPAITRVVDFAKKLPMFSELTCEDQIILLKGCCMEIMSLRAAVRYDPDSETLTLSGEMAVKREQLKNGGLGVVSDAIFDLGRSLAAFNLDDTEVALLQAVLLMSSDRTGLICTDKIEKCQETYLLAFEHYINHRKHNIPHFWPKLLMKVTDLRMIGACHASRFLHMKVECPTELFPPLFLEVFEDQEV
Chain of human Esterase Plasma (ES), BCHE (gene 590) (P06276 whole entry, looked up): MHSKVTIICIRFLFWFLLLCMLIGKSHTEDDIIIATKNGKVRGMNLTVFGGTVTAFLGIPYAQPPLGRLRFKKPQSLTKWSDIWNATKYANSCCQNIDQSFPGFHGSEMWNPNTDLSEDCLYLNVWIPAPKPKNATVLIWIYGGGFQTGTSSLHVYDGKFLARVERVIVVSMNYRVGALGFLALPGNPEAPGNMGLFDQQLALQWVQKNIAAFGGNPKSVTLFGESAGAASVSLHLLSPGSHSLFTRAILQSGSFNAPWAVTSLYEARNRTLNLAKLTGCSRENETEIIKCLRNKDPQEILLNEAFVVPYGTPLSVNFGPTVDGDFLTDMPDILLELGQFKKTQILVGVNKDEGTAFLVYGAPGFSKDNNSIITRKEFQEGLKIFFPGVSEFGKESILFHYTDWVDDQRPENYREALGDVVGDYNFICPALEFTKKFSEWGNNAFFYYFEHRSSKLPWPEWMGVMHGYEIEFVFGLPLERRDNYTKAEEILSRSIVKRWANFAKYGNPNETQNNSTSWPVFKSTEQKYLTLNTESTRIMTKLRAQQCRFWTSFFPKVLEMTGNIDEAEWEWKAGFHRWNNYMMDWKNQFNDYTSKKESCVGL
Chain of human CYP2D6, CYP2D6 (gene 1565) (P10635 whole entry, looked up): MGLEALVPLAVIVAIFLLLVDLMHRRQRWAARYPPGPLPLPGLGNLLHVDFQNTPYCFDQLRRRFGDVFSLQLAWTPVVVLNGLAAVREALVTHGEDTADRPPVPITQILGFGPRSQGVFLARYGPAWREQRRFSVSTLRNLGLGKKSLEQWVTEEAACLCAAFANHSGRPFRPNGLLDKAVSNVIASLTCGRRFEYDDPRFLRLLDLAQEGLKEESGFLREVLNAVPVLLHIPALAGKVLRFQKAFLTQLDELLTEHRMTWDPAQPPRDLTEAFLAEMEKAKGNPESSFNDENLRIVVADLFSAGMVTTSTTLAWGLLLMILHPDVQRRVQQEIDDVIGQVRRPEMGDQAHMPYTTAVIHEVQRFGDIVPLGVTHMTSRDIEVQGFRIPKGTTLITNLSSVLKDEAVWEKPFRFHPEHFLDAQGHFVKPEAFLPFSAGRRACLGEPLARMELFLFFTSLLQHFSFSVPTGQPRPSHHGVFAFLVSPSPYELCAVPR
Chain of human Norepinephrine Transporter (NET), SLC6A2 (gene 6530) (P23975 whole entry, looked up): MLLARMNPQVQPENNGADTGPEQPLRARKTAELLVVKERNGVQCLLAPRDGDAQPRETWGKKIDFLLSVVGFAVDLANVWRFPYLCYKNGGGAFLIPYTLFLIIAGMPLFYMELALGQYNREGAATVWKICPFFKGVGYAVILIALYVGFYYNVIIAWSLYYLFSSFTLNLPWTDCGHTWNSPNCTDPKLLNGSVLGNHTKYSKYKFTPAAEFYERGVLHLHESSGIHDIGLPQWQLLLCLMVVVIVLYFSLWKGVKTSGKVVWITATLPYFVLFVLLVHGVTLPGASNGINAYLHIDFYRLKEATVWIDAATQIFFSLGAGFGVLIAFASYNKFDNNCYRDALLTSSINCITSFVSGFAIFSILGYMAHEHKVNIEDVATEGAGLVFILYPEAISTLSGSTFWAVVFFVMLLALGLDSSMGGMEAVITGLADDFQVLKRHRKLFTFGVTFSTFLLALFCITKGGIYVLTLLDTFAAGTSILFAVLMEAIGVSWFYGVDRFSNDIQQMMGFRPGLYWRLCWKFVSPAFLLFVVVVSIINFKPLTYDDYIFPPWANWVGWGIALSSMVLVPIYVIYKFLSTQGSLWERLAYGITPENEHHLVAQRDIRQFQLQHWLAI
Chain of zebrafish Thyroid Hormone Receptor alpha (TRa), thraa (gene 30670) (Q98867 whole entry, looked up, the tested form may be a part): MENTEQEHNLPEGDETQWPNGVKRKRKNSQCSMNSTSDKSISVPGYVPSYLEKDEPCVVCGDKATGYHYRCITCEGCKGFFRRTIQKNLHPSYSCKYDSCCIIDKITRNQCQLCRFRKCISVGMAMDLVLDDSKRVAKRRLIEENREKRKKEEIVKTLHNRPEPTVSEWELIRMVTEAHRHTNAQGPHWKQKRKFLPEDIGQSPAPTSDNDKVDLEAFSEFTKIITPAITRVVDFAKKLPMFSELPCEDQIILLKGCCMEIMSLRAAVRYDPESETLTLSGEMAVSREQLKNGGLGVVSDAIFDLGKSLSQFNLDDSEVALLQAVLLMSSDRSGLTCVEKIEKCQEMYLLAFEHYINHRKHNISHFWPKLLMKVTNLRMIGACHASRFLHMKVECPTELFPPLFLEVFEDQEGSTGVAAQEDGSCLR
Chain of sheep Cyclooxygenase-2 (Cox2), PTGS2 (gene 443460) (P79208 whole entry, looked up): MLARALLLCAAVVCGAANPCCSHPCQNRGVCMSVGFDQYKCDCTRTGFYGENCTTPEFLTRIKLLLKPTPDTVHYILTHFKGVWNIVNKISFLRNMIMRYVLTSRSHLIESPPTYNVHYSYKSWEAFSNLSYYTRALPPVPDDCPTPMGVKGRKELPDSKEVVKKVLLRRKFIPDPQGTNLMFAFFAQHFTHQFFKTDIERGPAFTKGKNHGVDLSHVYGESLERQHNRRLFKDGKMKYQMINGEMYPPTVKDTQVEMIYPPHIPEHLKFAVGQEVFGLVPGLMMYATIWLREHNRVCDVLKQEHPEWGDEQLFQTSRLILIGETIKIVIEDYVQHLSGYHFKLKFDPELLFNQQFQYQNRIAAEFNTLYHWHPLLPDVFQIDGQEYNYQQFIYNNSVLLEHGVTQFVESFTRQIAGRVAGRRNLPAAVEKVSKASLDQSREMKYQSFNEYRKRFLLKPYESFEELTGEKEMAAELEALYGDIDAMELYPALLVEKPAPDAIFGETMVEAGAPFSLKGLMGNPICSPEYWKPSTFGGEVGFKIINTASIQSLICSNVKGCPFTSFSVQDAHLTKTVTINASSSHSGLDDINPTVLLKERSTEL
Chain of rat Gamma-Aminobutyric Acid Type A Receptor BDZ, alpha 6 site (GABARa6), Gabra6 (gene 29708) (P30191 whole entry, looked up): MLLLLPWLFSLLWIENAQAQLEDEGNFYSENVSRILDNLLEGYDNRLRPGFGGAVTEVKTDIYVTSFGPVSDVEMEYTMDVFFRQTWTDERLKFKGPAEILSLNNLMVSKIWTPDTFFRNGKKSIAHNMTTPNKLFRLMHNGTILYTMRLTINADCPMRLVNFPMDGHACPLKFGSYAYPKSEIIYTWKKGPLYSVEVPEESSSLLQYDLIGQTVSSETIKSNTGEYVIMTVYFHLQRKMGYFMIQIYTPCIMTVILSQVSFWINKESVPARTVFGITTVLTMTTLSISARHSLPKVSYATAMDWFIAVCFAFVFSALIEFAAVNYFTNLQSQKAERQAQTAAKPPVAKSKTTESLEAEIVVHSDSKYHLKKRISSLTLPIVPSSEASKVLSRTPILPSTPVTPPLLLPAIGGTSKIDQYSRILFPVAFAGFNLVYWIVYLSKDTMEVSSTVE
Chain of human Thyroid hormone Receptor beta (TRb), THRB (gene 7068) (P10828 whole entry, looked up, the tested form may be a part): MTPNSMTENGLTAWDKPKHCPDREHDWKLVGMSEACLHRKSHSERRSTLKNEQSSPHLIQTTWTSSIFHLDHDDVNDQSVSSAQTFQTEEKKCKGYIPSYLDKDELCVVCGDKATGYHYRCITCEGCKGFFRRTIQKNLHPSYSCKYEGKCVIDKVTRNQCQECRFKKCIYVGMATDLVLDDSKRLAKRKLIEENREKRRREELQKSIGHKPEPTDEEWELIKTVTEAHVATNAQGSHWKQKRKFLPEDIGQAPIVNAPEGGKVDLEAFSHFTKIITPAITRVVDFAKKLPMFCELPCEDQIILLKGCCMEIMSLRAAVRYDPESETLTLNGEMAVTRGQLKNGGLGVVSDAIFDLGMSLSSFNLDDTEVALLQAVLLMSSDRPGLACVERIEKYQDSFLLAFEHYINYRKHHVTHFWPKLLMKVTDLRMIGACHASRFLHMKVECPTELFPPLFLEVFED
Chain of human Dual Specificity Protein Phosphatase 3 (DUSP3), DUSP3 (gene 1845) (P51452 whole entry, looked up): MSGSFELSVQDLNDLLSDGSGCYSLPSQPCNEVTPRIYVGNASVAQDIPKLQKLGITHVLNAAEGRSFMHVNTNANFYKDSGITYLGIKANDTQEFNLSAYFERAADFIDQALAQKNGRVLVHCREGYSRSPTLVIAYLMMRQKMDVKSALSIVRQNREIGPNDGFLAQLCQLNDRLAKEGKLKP

For the compound `CC(C)CCCCCCCOC(=O)c1ccccc1C(=O)OCCCCCCCC(C)C`, the result in test [1], in [2], in test [3], in [4], in test [6] and in test [7] was inactive. Further, in test [8], the compound was classed as inactive. In [5], the AC50 – broadly, the concentration at which the activity in the assay is half-maximal – was 100 µM (active).

Take `CCCC=NO`: the call in test [9], in test [10] and in test [11] was inactive.

With `C[C@]12CCC(=O)C(O)=C1CC[C@@H]1[C@@H]2CC[C@]2(C)C(=O)CC[C@@H]12`, the AC50 with PGR (gene 5241) is 11.3 µM (active).

Turning to `O=CNC(N1CCN(C(NC=O)C(Cl)(Cl)Cl)CC1)C(Cl)(Cl)Cl` (stereo not given), in test [12], the call was inactive.

For `CC(C)(C)C(O)C(Oc1ccc(-c2ccccc2)cc1)n1cncn1` (stereo not given), in [13], the AC50 is 25 µM (active).

With `Nc1ccc(-c2ccc(N)c(N)c2)cc1N`, the AC50 in test [14] is 4.48 µM (active); in [15], 8.44 µM (active); in test [16], 29.1 µM (active).

On to `C[C@]12CC[C@H](O)C[C@H]1CC[C@@H]1[C@@H]2C[C@@H](O)[C@]2(C)[C@@H](C3=CC(=O)OC3)CC[C@]12O`, for which the result in test [17] was inactive.

For `CC(C)(c1cc(Cl)c(O)c(Cl)c1)c1cc(Cl)c(O)c(Cl)c1`, the AC50 is 25.7 µM (active) in test [1] and 5.92 µM (active) in [3]. For the same compound, the call in test [2], in test [4], in test [5], in test [6], in test [7] and in test [8] was inactive.

`CNC(=N[N+](=O)[O-])NCC1CCOC1` (stereo not given): the compound was classed as inactive in test [12], in test [18] and in test [19].

`C=COCCCl`: the result in test [17] was inactive.

As for `CC1(C)[C@H](C(=O)O[C@H](C#N)c2cccc(Oc3ccccc3)c2)[C@@H]1C=C(Br)Br`, the AC50 in test [14] is 2.27 µM (active); in [13], 32.8 µM (active).

Consider `N#Cc1cc(I)c(O)c(I)c1`, for which the result in the test with PGR (gene 5241) was inactive.

For the compound `O=C1C(Cl)=C(Cl)C(=O)C(Cl)=C1Cl`, the AC50 in test [15] is 1.19 µM (active).

With `Cc1ccc(OP(=O)(Oc2ccc(C)cc2)Oc2ccc(C)cc2)cc1` (tested in a mixture with another compound), the AC50 in test [18] is 20.6 µM (active). Also, the result in [19] was inactive.

Consider `Cc1cc(C)c(C2=C(OC(=O)CC(C)(C)C)C3(CCCC3)OC2=O)c(C)c1`, for which the result in [9], in test [10] and in test [11] was inactive.

For `COC(C)(C)CCC[C@H](C)C/C=C/C(C)=C/C(=O)OC(C)C`, the concentration at half-maximal activity (AC50) in test [16] was 16.5 µM (active).

Source of the values: PubChem BioAssay (EPA / NIEHS).
